In the assay the target is T1, ETS1 (UniProt P14921).
T1 sequence: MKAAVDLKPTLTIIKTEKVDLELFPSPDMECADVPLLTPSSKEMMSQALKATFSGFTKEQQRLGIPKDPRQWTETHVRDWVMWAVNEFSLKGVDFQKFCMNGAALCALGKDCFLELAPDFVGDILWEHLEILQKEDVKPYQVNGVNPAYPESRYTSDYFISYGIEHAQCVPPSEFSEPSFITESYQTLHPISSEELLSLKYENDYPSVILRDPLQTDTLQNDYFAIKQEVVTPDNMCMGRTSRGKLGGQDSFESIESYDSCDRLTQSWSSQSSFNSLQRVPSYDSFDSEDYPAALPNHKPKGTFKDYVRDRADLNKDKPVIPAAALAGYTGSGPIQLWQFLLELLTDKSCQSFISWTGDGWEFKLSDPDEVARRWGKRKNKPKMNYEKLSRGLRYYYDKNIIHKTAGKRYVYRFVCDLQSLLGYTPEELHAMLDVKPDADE
The assay can be described thus: TF binding intensity (PBM fluorescence), negative control probe (arbitrary fluorescence units); higher = stronger binding. As to the method:
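gcPBM negative-control 36-bp genomic probes lacking TF binding sites. Each was incubated with recombinant human ETS1 or RUNX1 alone and detected by antibody fluorescence. Values are medians over replicate spots (4 spots for the ETS1-RUNX1 arrays, 3 for the ETS1-ETS1 array). The probes sit in constant array flanks that are not printed.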

For the sequence “CAGAAGTTATAATAATTAATGATATCATTCAGTGTG (protein concentration 10 nM)”, the TF binding intensity was 118. The sequence “CCGGGCCGCTGCGGGCTCCCCAGCTCCCCACAGATC (protein concentration 10 nM)” had a TF binding intensity of 147. Sequence “AACTTGAAGTCACCACATGAAAGGTTCCAATGCAGC (protein concentration 10 nM)” showed a TF binding intensity of 121. For “CTGGGGTGGCGCCAGCCTTATTATGACTAACCATGA (protein concentration 10 nM)”, the TF binding intensity was 105. Consider “CCTGTTTGAAAGAGAAAGAGGGCAGAGTGTGACATG (protein concentration 10 nM)”, for which the TF binding intensity was found to be 160. As to “GGCTGGTAGAAATACTGCGGCTAATAAAGGCGTGGA (protein concentration 1 nM)”, the TF binding intensity was 425. “TCCAGAAGCAGAGGCTGAGAGAGGGATTCTTGTGCC (protein concentration 10 nM)” had a TF binding intensity of 112. In the case of “GGCGGCGCCGGCGGCTGCGGGGTTATCTCCGCGGCC (protein concentration 10 nM)” it was 107.

“TGATCTTTGCTTTGCTTTTTGAAAGATCTGGCAAGG (protein concentration 10 nM)” returned a TF binding intensity of 104. Turning to “TTTTTCTTTTAATTTTTCTTTTTTATTCTATTTTTT (protein concentration 10 nM)”, the TF binding intensity is 117. For “TAACAGGGAGATAAAACGGGTGAGAGCCCCCTAGGA (protein concentration 10 nM)”, the TF binding intensity was determined as 103.

In turn, “CTGCTGGGTGGAGTGTGGACAAGCGGCCTTTGCATC (protein concentration 10 nM)” yielded a TF binding intensity of 150. Then “GCAAAGCGGGCGAGTGGCCTGGAGAGAGGGAGCAGC (protein concentration 10 nM)”, with 150; and “AAGCCTGGAGTTGGGGTGGTGGGGTGAGAATCAGCC (protein concentration 10 nM)”, with 170; and “CAACGCAGACTACTAACCACTAGAGAATCCCAAGGC (protein concentration 1 nM)”, with 485. Sequence “CCGGGACCCCGCCCCCGATCCCCGCCTACCGGGGCC (protein concentration 10 nM)” registered a TF binding intensity of 209. “GTCCCGGCTCGACTCAGTCCTCCAGCCGCCCGGGGA (protein concentration 10 nM)” yielded a TF binding intensity of 120. In turn, “CTGTTGTTTGACTTTAGTCATCTCCTACTTTTATAG (protein concentration 10 nM)” registered a TF binding intensity of 137. Then “AAGGTTCTGATTCCGAGTCCCCTGAGGTGGCAGTGG (protein concentration 10 nM)”, with 111; and “GTTTGGCTTTCAGAGTGTGGTTTGGATTCCTAACAG (protein concentration 1 nM)”, with 450; and “TTATAATACATGTGCAGTATATTTTCTTGAAACTTC (protein concentration 10 nM)”, with 110. For the sequence “ATTTCTTGAGAAATCTGTGGTTATTATTTAACTCTT (protein concentration 1 nM)”, the TF binding intensity stood at 461.

Sequence “GAAAACACTAGCGTGACCTCAACAACTAAGATTAAA (protein concentration 1 nM)” had a TF binding intensity of 490. “CAGGCATCTGTCATGCCCAGTAATTAATTGCTCCAA (protein concentration 10 nM)” yielded a TF binding intensity of 117. In the case of “AGCCCGGGTGACTTGAGAGTAATTAATGTGCAAAGA (protein concentration 10 nM)” it was 106; in that of “AACGTCTACATTTGCTATTGTAAAACTTTTCAAGGC (protein concentration 10 nM)”, 125.

“CCTGAGGCCTGCCCCAGTCACCTGTATTTACCCTGC (protein concentration 10 nM)” registered a TF binding intensity of 122. Sequence “TCTCTCTGCTCTGTGAACTCTAGCTGTCTTGGCTTC (protein concentration 10 nM)” yielded a TF binding intensity of 142. With “GCTCGCCTACCCACTGATTGCCAGTGTCCTGGGTGA (protein concentration 10 nM)”, the TF binding intensity was 107.

Turning to “ATAGTACAAGCACTAGTCAAAGCTAGAGGTCACTCT (protein concentration 10 nM)”, the TF binding intensity came out at 111.

With “TTTTTTTTTTTGGTCTGTGGTTTTGGAGTTTTTGTT (protein concentration 1 nM)”, the TF binding intensity was found to be 716. In the case of “ATTCTTCTAATAATCCAGTTTGAGTGGATCCTCTGT (protein concentration 10 nM)”, the TF binding intensity was determined as 112. Turning to “AAGTTAATGAGATATTGTGGTTGTTTGTGTTTGGTT (protein concentration 1 nM)”, the TF binding intensity is 477.

Regarding “GTTAAGTACCTGAATGAGCACTGGACCAGAGCCGGG (protein concentration 10 nM)”, the TF binding intensity amounted to 106. In the case of “TAAGATCCACTGGCTTGAAATTCTTGCTGCCAGCAC (protein concentration 10 nM)” it was 130; in that of “TTATAGGTGAGAGCTACCATGCCTGGTCCTATTTAA (protein concentration 10 nM)”, 97.6.

These data come from the supplement of paper PMC10681739.
